About 83,000 compounds went through this panel and 20% of them were active in at least one assay; those are over-represented in the sample as a whole.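 Treatment: one concentration, 48 hours, 96-well format. Scoring: percent growth, with anything below 10 considered active.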 Unmarked numbers belong to inactive results. The source made the active and inactive calls.
How the values were obtained:
Test in all cases: NCI-60 one-dose screen, 48 h (100 = growth as untreated, 0 = no growth, -100 = all killed)
Conditions in all cases: 10 µM unless noted
HCT-15 colon = test system: HCT-15 colon
HT29 colon = test system: HT29 colon
SNB-75 CNS = test system: SNB-75 CNS
SNB-19 CNS = test system: SNB-19 CNS
U251 CNS = test system: U251 CNS
PC-3 prostate = test system: PC-3 prostate
SK-MEL-5 melanoma = test system: SK-MEL-5 melanoma
UACC-62 melanoma = test system: UACC-62 melanoma
LOX IMVI melanoma = test system: LOX IMVI melanoma
SK-MEL-28 melanoma = test system: SK-MEL-28 melanoma
SK-MEL-2 melanoma = test system: SK-MEL-2 melanoma
EKVX NSCLC = test system: EKVX NSCLC
SN12C renal = test system: SN12C renal
UO-31 renal = test system: UO-31 renal
TK-10 renal = test system: TK-10 renal
CAKI-1 renal = test system: CAKI-1 renal
A498 renal = test system: A498 renal
CCRF-CEM leukemia = test system: CCRF-CEM leukemia
MOLT-4 leukemia = test system: MOLT-4 leukemia
ACHN renal = test system: ACHN renal

SMILES	growth (HCT-15 colon) [%]	growth (HT29 colon) [%]	growth (SNB-75 CNS)	growth (SNB-19 CNS) [%]	growth (U251 CNS)	growth (PC-3 prostate) [%]	growth (SK-MEL-5 melanoma) [%]	growth (UACC-62 melanoma)	growth (LOX IMVI melanoma)	growth (SK-MEL-28 melanoma)	growth (SK-MEL-2 melanoma) [%]	growth (EKVX NSCLC) [%]	growth (SN12C renal) [%]	growth (UO-31 renal)	growth (TK-10 renal) [%]	growth (CAKI-1 renal)	growth (A498 renal)	growth (CCRF-CEM leukemia)	growth (MOLT-4 leukemia) [%]	growth (ACHN renal) [%]
COc1ccc([C@H]2c3[nH]c4ccccc4c3C[C@H]3C(=O)N(CCCCCCC(=O)NO)CC(=O)N23)cc1	81	35	-0.662% (active)	48.5	30.4%	11.9	12.4	9.81% (active)	13.1%	4.8% (active)	31.4	66.8	46.5	43.8%	43.5	43.9%	-4.1% (active)	13.3%	12.1	–
CCN(CC)CC(=O)Nc1c(C)ccc(N)c1C	97.1	91.7	91.7%	100	96.1%	97.5	99.6	97.6%	96.4%	107%	99.4	96.5	99.4	86.2%	100	102%	–	112%	115	112
CC(C)CC(=O)C(CCc1ccccn1)C(C)C (configuration not stated)	101	98.3	111%	108	107%	99.7	103	103%	96.5%	109%	103	99.4	107	103%	102	79%	91.8%	97.2%	108	–
CCC1N=C(N)N=C(N)N1c1ccc(Cl)cc1 (configuration not stated)	105	72.1	91.7%	106	58.8%	62.6	49.5	100%	68.6%	101%	100	68.4	96.9	89%	97	96.3%	77.1%	107%	79.6	–
NC(N)=NC1CCCCC1	103	97.1	107%	104	89.9%	89.8	107	99.6%	91.6%	109%	101	93	103	84.7%	84.1	93.9%	98.1%	90.3%	92.5	–
N/C(=N\OC(=O)c1ccccc1)C(Cc1ccccc1)C(=O)NOC(=O)c1ccccc1 (configuration not stated)	33.2	85.7	4.73% (active)	56.8	-71% (active)	43	72.2	71.2%	-81.2% (active)	89.6%	89.7	59.2	68.8	-59.5% (active)	78.3	-44.6% (active)	59.5%	9.98% (active)	35.2	–
Cc1ccc(NC(=O)c2cc(NCc3cc(O)ccc3O)ccc2O)cc1	86.3	82.9	97.8%	99.8	95.4%	74	88.6	81.9%	94.7%	108%	82.8	98.7	86.1	58%	102	107%	–	26.4%	69.7	100
CC(C)C/C=C/C=C/C(=O)N[C@@H](CC(N)=O)C(=O)N[C@@H]1C(=O)N[C@H](c2ccc(O)cc2)C(=O)N[C@H](CCCN)C(=O)N[C@H]([C@@H](C)O)C(=O)N[C@H](c2ccc(O)cc2)C(=O)N[C@H](c2ccc(O)cc2)C(=O)N[C@H]([C@H](C)O)C(=O)N[C@H](Cc2ccccc2)C(=O)N[C@H](CCCN)C(=O)N[C@H](c2ccc(O[C@H]3O[C@@H](CO)[C@@H](O)[C@@H](O)[C@H]3O[C@@H]3O[C@H](CO)[C@H](O)[C@H](O)[C@@H]3O)cc2)C(=O)N[C@H]([C@H](C)O)C(=O)N[C@H](c2ccc(O)cc2)C(=O)NCC(=O)N[C@H](CC(C)C)C(=O)N[C@H](C)C(=O)N[C@H](c2ccc(O)c(Cl)c2)C(=O)O[C@@H]1C(N)=O	70	24.2	81.9%	21	-19% (active)	83.3	26.2	-4.24% (active)	36.8%	22.8%	88.2	92.7	94.5	118%	74.5	97.1%	199%	–	38.8	111

Source: PubChem BioAssay (NCI)
